Assay results taken from the supplement of paper PMC4723716.

Test system: Plasmodium falciparum NF54 gametocytes
Experiment: viability index relative to DMSO control (fraction); higher = less gametocyte killing
Conditions: 12.5 µM, incubation time: 72 h
Summary of the method: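 In 384-well plates, compound at 12.5 µM was incubated for 72 hr at 37°C under low oxygen with P. falciparum NF54 gametocytes of each stage (I–V) at 0.50% gametocytemia and 1.25% hematocrit in 40 µl of serum-containing medium. Staining used 5 µl of 5 µM MitoTracker Red CMXRos for 20 min, then 5 µl was moved into 40 µl of 500 nM dye in serum-free medium and imaged after 30 min. Dividing the gametocyte particle count by the plate mean of solvent-only wells gave the viability index.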

[1] = gametocyte stage: Stage I viability index
[2] = gametocyte stage: Stage II viability index
[3] = gametocyte stage: Stage III viability index
[4] = gametocyte stage: Stage IV viability index
[5] = gametocyte stage: Stage V viability index

Row | SMILES | viability index [1] | viability index [2] | viability index [3] | viability index [4] | viability index [5]
1 | CCOc1cc(Br)c(C(C)NC(=O)c2cccc(OC)c2)cc1OCC (stereo not given) | 0.465 | 0.412 | 0.58 | 0.748 | 0.648
2 | CC(C)(C)c1ccc(O)c(CNC2CCCCC2)c1 | 0.256 | 0.329 | 0.482 | 0.571 | 0.462
3 | CCCc1c(C)nc2ccccc2c1O | 0.634 | 0.705 | 0.844 | 0.72 | 1.02
4 | O=[N+]([O-])c1ccc(C=NNc2nc3ccccc3[nH]2)cc1 | 0.0818 | 0.586 | 0.911 | 0.869 | 0.802
5 | Cc1ccc(N2C(=O)C3C(C2=O)C2(c4ccccc4)C(=O)C3(c3ccccc3)C(c3ccccc3)=C2c2ccccc2)cc1 (stereo not given) | 0.733 | 0.916 | 1.14 | 1.03 | 1.01
6 | COc1ccc(C)c2sc(N(Cc3cccnc3)C(=O)c3ccc(C#N)cc3)nc12 | 0.441 | 0.704 | 0.95 | 0.794 | 1.01
7 | CCCCc1c(CCC)c(=N)c2ccccc2n1C | 1.05 | 0.911 | 1 | 0.918 | 0.701
8 | Cc1sc(NC(=O)c2ccco2)c(C(c2cccnc2)N2CCC(Cc3ccccc3)CC2)c1C (stereo not given) | 0.00962 | 0.0408 | 0.261 | 0.418 | 0.351
9 | O=C(NC1CCN(Cc2ccccc2)CC1)c1cc(C(=O)NC2CCN(Cc3ccccc3)CC2)cc(C(=O)NC2CCN(Cc3ccccc3)CC2)c1 | 0.0629 | 0.0649 | 0.0393 | 0.0475 | 0.013
10 | COc1cc2c(cc1OC)C1=NNC(=O)C1=NC(C)(C)C2 | 0.00884 | 0.0058 | 0.0707 | 0.109 | 0.011
11 | CCCc1c(CC)c(=N)c2ccccc2n1C | 0.815 | 0.952 | 1.09 | 0.951 | 1.1
12 | O=c1nc(C=Cc2ccc(Br)cc2)oc2ccccc12 | 0.838 | 0.88 | 0.843 | 0.978 | 0.935
13 | COc1cc(SC)ccc1C(=O)N1CCCC(C)C1 (stereo not given) | 0.982 | 0.96 | 1.17 | 1.16 | 1.18
14 | COc1ccccc1CNC(=O)CCn1c(=O)[nH]c2ccsc2c1=O | 0.477 | 0.712 | 1 | 0.805 | 0.769
15 | CN(C)CCCNCc1ccc(-c2ccc(F)c(Cl)c2)o1 | 0.202 | 0.376 | 0.376 | 0.339 | 0.104
16 | COc1ccc(C(=O)Nc2nonc2-c2ccc(OC)c(OC)c2)cc1Cl | 0.564 | 0.401 | 0.487 | 0.568 | 0.736
17 | COc1ccc(C(=O)NC(c2ccccc2Cl)c2cc(Cl)c3cccnc3c2O)cc1 (stereo not given) | 0.11 | 0.0824 | 0.167 | 0.241 | 0.221
18 | COc1cc(OC)cc(N2C(=O)N(Cc3ccc(C(C)(C)C)cc3)c3ccccc3S2(=O)=O)c1 | 1.04 | 0.96 | 1 | 0.785 | 0.662
19 | Nc1ccc(-c2nc3cc(Cc4ccc5[nH]c(-c6ccc(N)cc6)nc5c4)ccc3[nH]2)cc1 | 0.0227 | 0.00833 | 0.0204 | 0.0127 | 0
20 | Cc1ccc(C2CC(C(F)(F)F)n3nc(C(=O)N4CCN(C(c5ccccc5)c5ccccc5)CC4)cc3N2)cc1 (stereo not given) | 0.576 | 0.645 | 0.944 | 0.804 | 0.922

Row | SMILES | viability index [1] | viability index [2] | viability index [3] | viability index [4] | viability index [5]
21 | C=CCc1c(C)nc2ccccc2c1O | 0.92 | 0.671 | 0.798 | 0.793 | 1.05
22 | Cc1ccc(C)c(Cn2c(N3CCC(C(=O)NCc4cccs4)CC3)nc3ccccc32)c1 | 0.741 | 0.378 | 0.438 | 0.342 | 0.221
23 | Cc1ccc(F)cc1NC(=O)c1cc(Cl)ccc1Nc1ccccc1 | 0.441 | 0.395 | 0.332 | 0.522 | 0.753
24 | CCOc1ccc(C=Cc2nc(=O)c3ccccc3o2)cc1 | 0.549 | 0.836 | 0.85 | 0.805 | 0.67
25 | CCCC(c1nnnn1C1CCCCC1)N1CCN(C(=O)c2ccco2)CC1 (stereo not given) | 1.04 | 0.976 | 1.01 | 1.02 | 1.16
26 | COc1ccc(-c2cc3c(SCC(=O)Nc4cc(C(F)(F)F)ccc4Cl)nccn3n2)cc1 | 1.04 | 0.886 | 1.06 | 0.924 | 1.05
27 | CCCCCCc1cc2cc(-c3csc(C=Cc4ccccc4)n3)c(=O)oc2cc1O | 0.309 | 0.313 | 0.621 | 0.797 | 0.636
28 | COc1ccc(CCn2c(=N)c(C(=O)NCc3cccnc3)cc3c(=O)n4cccc(C)c4nc32)cc1 | 0.076 | 0.611 | 0.917 | 0.937 | 1.09
29 | O=C(NCC1Cc2cccc(-c3ccncc3)c2O1)c1csc2c1CCCC2 (stereo not given) | 1.09 | 1.09 | 0.945 | 1.04 | 1.11
30 | Nc1nc(Nc2cccc(F)c2)nc2ccccc12 | 0.0673 | 0.534 | 0.725 | 0.82 | 0.844
31 | CCOc1c(Br)cc(C2C(C(=O)OC)=CN(C)C=C2C(=O)OC)cc1OC | 0.344 | 0.243 | 0.353 | 0.38 | 0.649
32 | COc1ccc(C=C2SC(Nc3ccccc3)=NC2=O)cc1 | 1.03 | 0.768 | 0.663 | 0.791 | 0.727
33 | CCOc1ccc(-n2cc(-c3ccccc3)c3c(SCc4cc(C)ccc4C)ncnc32)cc1 | 1.12 | 0.908 | 0.934 | 1.03 | 1.03
34 | COc1ccc(C=C2SC(Nc3ccc(F)cc3)=NC2=O)c(OC)c1 | 0.76 | 0.669 | 0.676 | 0.646 | 0.558
35 | O=C(Nc1ccccc1O)c1ccc(-c2ccc(Cl)cc2Cl)o1 | 0.0166 | 0.0976 | 0.6 | 0.653 | 0.736
36 | COc1ccc(C2c3ccc4ccccc4c3Oc3ncn(CCCn4ccnc4)c(=N)c32)cc1OC (stereo not given) | 0.0122 | 0.231 | 0.441 | 0.547 | 0.429
37 | CCN1CCN(c2c(C(=O)c3ccccc3)cnc3cc(OC)c(OC)cc23)CC1 | 1.03 | 0.988 | 1.22 | 1 | 0.909
38 | CCOC(=O)C1=C(C)N=c2sc(=Cc3ccccc3O)c(=O)n2C1c1ccc(OC)c2ccccc12 (stereo not given) | 0.0358 | 0.06 | 0.197 | 0.468 | 0.481
39 | CCOc1ccc2nc(C)cc(Nc3ccc(N(C)C)cc3)c2c1 | 0.157 | 0.571 | 0.868 | 0.943 | 0.857
40 | Clc1ccc2c(N3CCCC3)ccnc2c1 | 0.241 | 0.491 | 0.915 | 0.93 | 1.14

Row | SMILES | viability index [1] | viability index [2] | viability index [3] | viability index [4] | viability index [5]
41 | COc1cc2cc(C(=O)Nc3ccccc3)c(N)nc2cc1OC | 0.0265 | 0.434 | 0.727 | 0.86 | 0.758
42 | COc1ccc(Nc2nc(NN=Cc3ccc(O)cc3)nc(Nc3ccc([N+](=O)[O-])cc3)n2)cc1 | 0.00437 | 0.05 | 0.233 | 0.142 | 0
43 | COCCN(C(=O)Cc1cccs1)C(C(=O)NCc1ccc(OC)cc1)c1ccc(C(C)C)cc1 (stereo not given) | 0.846 | 0.801 | 1.18 | 1.11 | 0.967
44 | CCOc1ccc2c(c1)CN(Cc1ccc(Cl)cc1)CO2 | 0.0612 | 0.129 | 0.452 | 0.592 | 0.468
45 | CN1CCN(c2ccc(Nc3c4ccccc4nc4ccccc34)cc2)CC1 | 0.0453 | 0.0029 | 0.0523 | 0.146 | 0.121
46 | N=c1n(CCN2CCCCC2)c2ccccc2n1CC(=O)c1ccc(Cl)c(Cl)c1 | 0.115 | 0.281 | 0.848 | 0.886 | 0.753
47 | CCOC(=O)C1=CN(C)C=C(C(=O)OCC)C1c1cc(Br)c(OCC)c(OC)c1 | 0.042 | 0.0216 | 0.0421 | 0.161 | 0.117
48 | CSC1=NC(=Nc2c(C)cccc2C)C2(CCC(C(C)(C)C)CC2)N1c1ccc(Cl)cc1 (stereo not given) | 0.646 | 0.816 | 0.928 | 0.994 | 0.835
49 | Cc1ccc(CSCc2ccc(C(=O)NC3CC3)o2)cc1 | 0.678 | 0.965 | 1.07 | 0.924 | 0.978
50 | CCN(CC)CCn1c(=N)n(CC(O)c2ccc(Cl)c(Cl)c2)c2ccccc21 (stereo not given) | 0.00552 | 0.057 | 0.0608 | 0.0851 | 0.121
51 | O=C(c1ccccc1F)N(Cc1ccc(Cl)cc1)c1ccccn1 | 0.716 | 0.955 | 0.997 | 0.93 | 0.967
52 | COc1cc(-c2nc(-c3ccccc3)c(-c3ccccc3)[nH]2)cc(OC)c1O | 0.0446 | 0.247 | 0.358 | 0.532 | 0.221
53 | Cc1ccc(-c2cc3nc4c(c(O)n3n2)CCCC4)cc1 | 0.537 | 0.804 | 0.894 | 0.766 | 0.857
54 | Cn1c(=O)n(C)c2cc(CNCCNc3ccnc4cc(Cl)ccc34)ccc21 | 0.49 | 0.57 | 0.597 | 0.75 | 0.494
55 | O=C(Nc1cccc(C2=NCCN2)c1)Nc1cccc(C2=NCCN2)c1 | 0.565 | 0.718 | 0.773 | 0.908 | 0.818
56 | COc1ccc(C2=C(c3ccc(OC)cc3)C3(c4ccccc4)C(=O)C2(c2ccccc2)C2C(=O)N(c4ccc(C)cc4)C(=O)C23)cc1 (stereo not given) | 0.682 | 0.679 | 0.949 | 1.02 | 0.967
57 | CCCN(CCC)CCCNC(=O)c1cc2c(-c3ccc(OC)c(OC)c3)nn(C)c2s1 | 0.302 | 0.754 | 0.996 | 0.954 | 0.868
58 | COc1cc(-c2nc(-c3ccc(Sc4ccccc4)cc3)c(-c3ccccc3)[nH]2)cc(OC)c1O | 0.0507 | 0.0441 | 0.0529 | 0.0222 | 0.0779
59 | CN(C)c1ccc(-c2nc3cc(N)ccc3[nH]2)cc1 | 0.0873 | 0.566 | 0.962 | 0.939 | 0.725
60 | CCOC(=O)c1c(C)n(-c2ccc(Cl)cc2)c2ccc(OC(=O)C=Cc3ccccc3)cc12 | 0.708 | 0.792 | 1.01 | 0.964 | 0.978
